# Counter-ions that a name gives are not always drawn.
# What was measured:
# Assay in all cases: thermal shift delta Tm vs DMSO control; higher = stronger stabilization (binding)
# Conditions in all cases: 12.5 µM; protein concentration 2 µM
# LOC_OS01G57100-cb003 = system: LOC_OS01G57100-cb003
# Procedure, shortened: (§1)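 Rice kinase domain constructs were expressed in E. coli, purified, and tested by differential scanning fluorimetry with compound added in DMSO. Each well of a 96-well plate held 19.5 μl of 2 μM kinase in 100 mM potassium phosphate pH 7.5, 150 mM NaCl, 10% glycerol and 5 × SYPRO Orange, and fluorescence was read from 25°C to 95°C at 0.05°C/s. The melting temperature shift is the mean of triplicates, taken against protein with DMSO alone after Boltzmann fitting.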
# LOC_OS01G60330-cb001 = system: LOC_OS01G60330-cb001
# Procedure, shortened: as §1
# LOC_OS01G60700-cb002 = system: LOC_OS01G60700-cb002
# Procedure, shortened: as §1
# LOC_OS01G63280-cb003 = system: LOC_OS01G63280-cb003
# Procedure, shortened: as §1
# LOC_OS01G67340-cb003 = system: LOC_OS01G67340-cb003
# Procedure, shortened: as §1
# LOC_OS01G70970-cb002 = system: LOC_OS01G70970-cb002
# Procedure, shortened: as §1
# LOC_OS02G07810-cb001 = system: LOC_OS02G07810-cb001
# Procedure, shortened: as §1
# LOC_OS02G08530-cb003 = system: LOC_OS02G08530-cb003
# Procedure, shortened: as §1
# LOC_OS02G14120-cb001 = system: LOC_OS02G14120-cb001
# Procedure, shortened: as §1
# LOC_OS02G17970-cb001 = system: LOC_OS02G17970-cb001
# Procedure, shortened: as §1
Structure (SMILES),thermal shift delta Tm (LOC_OS01G57100-cb003) [°C],thermal shift delta Tm (LOC_OS01G60330-cb001) [°C],thermal shift delta Tm (LOC_OS01G60700-cb002) [°C],thermal shift delta Tm (LOC_OS01G63280-cb003) [°C],thermal shift delta Tm (LOC_OS01G67340-cb003) [°C],thermal shift delta Tm (LOC_OS01G70970-cb002) [°C],thermal shift delta Tm (LOC_OS02G07810-cb001) [°C],thermal shift delta Tm (LOC_OS02G08530-cb003) [°C],thermal shift delta Tm (LOC_OS02G14120-cb001) [°C],thermal shift delta Tm (LOC_OS02G17970-cb001) [°C]
c1cc(-c2cnn3cc(-c4ccc(OCCN5CCCCC5)cc4)cnc23)ccn1 [Dorsomorphin 2HCl],-0.53,4.55,0.2,1.5,6.09,8.77,0.33,2.18,8.01,-0.02
Cc1ccc(C(=O)Nc2ccc(Oc3cc4cnn(C)c4cc3-c3cn[nH]c3)c(F)c2)c(=O)n1-c1ccc(F)cc1,2.31,1.94,1.29,5.18,1.33,0.33,1.19,1.25,5.05,1.48
Cn1cc(-c2ccc3nnc(Sc4ccc5ncccc5c4)n3n2)cn1,0.37,0.34,1.28,0.23,0.43,0.3,0.16,1.1,1.81,0.07
NC(=O)c1ccc2nc(-c3ccc(Oc4ccc(Cl)cc4)cc3)[nH]c2c1 [Chk2 Inhibitor II (BML-277)],-0.91,1.95,-0.56,0.87,1.05,0.31,-0.29,0.5,0.13,1.17
Cc1ccccc1-n1c(Cn2nc(-c3cccc(O)c3)c3c(N)ncnc32)nc2cccc(C)c2c1=O,1.41,0.24,1.19,0.18,0.86,0.24,1.1,0.86,-1.12,-0.12
C=CC(=O)Nc1cccc(C)c1Nc1ncc2cc(-c3c(Cl)c(OC)cc(OC)c3Cl)ccc2n1,1.11,1.2,0.26,-0.06,0.6,0.35,0.78,0.7,1.59,0.63
CN(C[C@@H]1COCCO1)S(=O)(=O)Nc1ccc2ccc3ncc(-c4cnn(C)c4)cc3c(=O)c2c1,2.19,0.33,1.15,1.83,0.51,9.99,1.23,1.58,8.53,0.59
COc1cc2c(N3CCN(C(=O)Nc4ccc(OC(C)C)cc4)CC3)ncnc2cc1OCCCN1CCCCC1 [Tandutinib (MLN518)],0.97,0.04,0.63,0.12,0.5,-0.15,0.79,0.33,0.24,-0.44
N#CCNC(=O)c1ccc(-c2ccnc(Nc3ccc(N4CCOCC4)cc3)n2)cc1 [Momelotinib (CYT387)],1.85,6.73,1.01,0.32,1.56,0.41,0.78,1.72,9.13,0.53
CC(C)(O)CNc1ncc(-c2ccnc(Nc3ccnc(Cl)c3)n2)c(CC2CC2)n1,0.99,1.94,0.32,-0.09,0.66,0.37,0.23,0.89,1.97,-0.17
N#CC(=C(/N)Sc1ccccc1N)/C(C#N)=C(\N)Sc1ccccc1N,-0.44,2.17,0.48,2.36,0.77,0.62,1.33,1.04,0.63,0.85
CNCc1ccc(-c2cc(-c3nc(-c4ccc(S(=O)(=O)C(C)C)cc4)cnc3N)on2)cc1,1.41,0.91,1.58,0.5,0.06,0.3,2.33,1.56,2.23,1.43
O=C(NC[C@H](O)CO)c1ccncc1Nc1ccc(I)cc1F,0.55,0.48,0.44,0.1,-0.19,0.16,0.72,0.65,-0.42,0.32
CCC[C@H](NC(=O)/C(C#N)=C/c1cccc(Br)n1)c1ccccc1 [Degrasyn (WP1130)],5.82,0.61,1.12,-5.45,-3.27,0.17,0.68,-0.39,-1.56,4.33
N=C(N)NC(=N)NCCc1ccccc1 [Phenformin HCl],2.51,0.5,0.54,0.18,-0.23,0.29,0.75,-0.63,1.22,0.39
O=c1cc(N2CCOCC2)oc2c1ccc1ccccc12,-0.21,-0.04,0.19,0.17,0.3,-0.28,0.45,0.22,1.47,0.01
COc1ccc(-c2ccc3c(N4CCOC[C@@H]4C)nc(N4CCOC[C@@H]4C)nc3n2)cc1CO,0.87,0.93,0.64,-0.13,-0.69,0.1,0.28,0.31,-1.22,-0.06
COc1cc2ccc(=O)oc2cc1O [Scopoletin],0.91,0.02,-0.06,-0.04,-0.05,0.41,-1.02,0.39,0.77,1.18
S=C(NCc1ccc2c(c1)OCO2)N1CCN(c2ncnc3c2oc2ccccc23)CC1 [Amuvatinib (MP-470)],1.62,1.4,1.01,0.5,0.84,0.42,1.04,1.09,0.42,1.14
CN1CCN(c2ccc(OC(F)(F)F)c(Nc3ncc4c(n3)-c3c(c(C(N)=O)nn3CCO)CC4)c2)CC1,1.21,0.44,0.52,0.63,0.36,0.12,0.04,1.25,1.17,0.51
O=C1NC(=O)C(c2cnc3ccccn23)=C1c1cn2c3c(cc(F)cc13)CN(C(=O)N1CCCCC1)CC2,1.16,3.68,2.25,0.82,0.19,0.64,1.59,1.8,0.04,2.16

Structure (SMILES),thermal shift delta Tm (LOC_OS01G57100-cb003) [°C],thermal shift delta Tm (LOC_OS01G60330-cb001) [°C],thermal shift delta Tm (LOC_OS01G60700-cb002) [°C],thermal shift delta Tm (LOC_OS01G63280-cb003) [°C],thermal shift delta Tm (LOC_OS01G67340-cb003) [°C],thermal shift delta Tm (LOC_OS01G70970-cb002) [°C],thermal shift delta Tm (LOC_OS02G07810-cb001) [°C],thermal shift delta Tm (LOC_OS02G08530-cb003) [°C],thermal shift delta Tm (LOC_OS02G14120-cb001) [°C],thermal shift delta Tm (LOC_OS02G17970-cb001) [°C]
CNC(=O)c1cccc(-c2ccc3c(N4CCOC[C@@H]4C)nc(N4CCOC[C@@H]4C)nc3n2)c1 [Vistusertib (AZD2014)],0.66,0.59,0.1,0.16,0.54,0.23,0.11,1.58,0,-0.08
CN1CCC(CNc2ccc3ncc(-c4cccc(OC(F)(F)F)c4)n3n2)CC1 [SGI-1776 free base],0.83,0.19,0.47,0.98,-0.25,1.79,0.42,2.78,7.23,-0.26
CN1CCN(c2ccc3nc(-c4c(N)c5c(F)cccc5[nH]c4=O)[nH]c3c2)CC1 [Dovitinib (TKI-258) Dilactic Acid],1.5,13.5,1.33,1.22,6.31,7.56,1.75,4.53,6.88,0.5
COc1cc2c(Nc3ccc(NC(=O)c4ccccc4)cc3)ncnc2cc1OCCCN1CCOCC1,0.97,1.05,0.6,1.19,0.4,1.66,1.37,0.66,0.79,0.45
Cc1ccc(C(=O)Nc2cccc(C(F)(F)F)c2)cc1Nc1nc(-c2cccnc2)nc2c1cnn2C,2.35,2.86,1.11,0.24,0.79,0.92,1.8,1.77,0.87,2.02
COc1cc2ncnc(Nc3cccc(Cl)c3)c2cc1OC [AG-1478 (Tyrphostin AG-1478)],1.76,1.26,1.02,0.95,0.94,0.55,1.34,1.69,6.87,1.37
CNC(=O)c1cc(Oc2ccc(NC(=O)Nc3ccc(Cl)c(C(F)(F)F)c3)cc2)ccn1 [Sorafenib],3.62,3.63,0.58,9.12,1.48,1.77,1.92,1.8,2.47,2.3
CC(C)(C)S(=O)(=O)c1ccc2nccc(Nc3n[nH]c4ccc(F)cc34)c2c1,0.91,0.99,0.81,-0.25,0.66,0.6,0.19,0.61,0.25,0.37
CN1CCCN(C(=O)c2cccc(-c3ccc(/C=C4/C(=O)Nc5ccc(Cl)cc54)o3)c2)CC1,1.45,3.07,1.97,1.12,0.39,1.61,0.97,3.51,3.94,1.03
Cc1ccc(NC(=O)c2ccc(CN3CC[C@H](N(C)C)C3)c(C(F)(F)F)c2)cc1Nc1nccc(-c2cncnc2)n1 [Bafetinib (INNO-406)],1.86,0.46,1.32,0.68,0.51,0.51,0.39,1.13,0.81,0.5
COc1cc2c(Oc3ccc4[nH]c(C)cc4c3F)ncnc2cc1OCCCN1CCCC1 [Cediranib (AZD2171)],0.31,1.14,0.79,0.02,0.06,0.42,0.2,0.41,0.33,0.26
CCc1nc(-c2cccc(C)c2)c(-c2ccnc(NC(=O)c3ccccc3)c2)s1,0.93,1.03,1.53,0.61,0.22,0.22,0.98,0.24,0.43,0.22
COc1ccc(Cl)cc1NC(=O)Nc1cc(C)nc2ccccc12,1.28,1.01,0.92,0.87,0.83,0.66,1.12,0.89,0.14,0.65
O=c1c(O)c(-c2ccc(O)c(O)c2)oc2cc(O)cc(O)c12 [Quercetin],2.71,8.09,0.35,10.7,5.98,2.14,2.05,2.33,3.39,1.77
"C=CC(=O)Nc1cccc(Nc2nc(Nc3ccc(N4CCN(C(C)=O)CC4)cc3OC)ncc2C(F)(F)F)c1 [Rociletinib (CO-1686, AVL-301)]",3.39,1.53,1.63,-0.27,0.52,1.38,1,5.28,1.71,0.49
CN(C)C/C=C/C(=O)Nc1cc2c(Nc3ccc(F)c(Cl)c3)ncnc2cc1O[C@H]1CCOC1 [Afatinib (BIBW2992)],0.75,0.2,1,-0.22,-0.42,0.44,0.56,0.76,2.04,-0.15
COCC(=O)NC/C=C/c1ccc2ncnc(Nc3ccc(Oc4ccc(C)nc4)c(C)c3)c2c1,-0.71,0.77,0.69,-0.33,-0.68,0.44,0.15,0.52,-0.57,-0.14
"O=C(c1ccc(F)c(F)c1Nc1ccc(I)cc1F)N1CC(O)([C@@H]2CCCCN2)C1 [Cobimetinib (GDC-0973, RG7420)]",2.49,0.82,1.16,0.52,0.36,0.54,0.48,1.02,1.18,0.97
Cc1cc(CS(=O)(=O)c2ccccc2)cc(OCc2ccc(CN3CCC[C@@H]3CO)cc2)c1,0.61,0.03,1.22,-0.1,-0.36,0.62,0.61,0.53,-0.41,0.96
CCN(CC)CCNC(=O)c1c(C)[nH]c(/C=C2\C(=O)Nc3ccc(-c4csc(-c5ccccc5)n4)cc32)c1C [Amcasertib (BBI503)],0.34,0.8,-0.11,0.21,0.03,0.3,-0.19,3.7,4.69,-0.15

# Reference: the supplement of paper PMC9694430
